According to PubChem BioAssay (Tox21):
Records with an inconclusive call do not appear. Entries that show only a call come without a potency. Values without a mark were called inactive. Active and inactive are the calls of the source. Unless noted, calls come from the whole dose curve; as a rule, active = well fitted curve in the direction sought with a large enough effect in the repeat runs; inconclusive = weak or mixed curves; inactive = no such curve, though single readings can be large; an effect the other way counts as inactive or inconclusive.

Tests used:
[1] = qHTS assay to identify small molecule antagonists of the thyroid receptor (TR) signaling pathway - cell viability counter screen (AID 743064); note: nearly all actives have a fitted effect of over 50% in size
Method in brief: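 CellTiter-Fluor readout, 30 min at 37 °C/5% CO2, following 23.5 h incubation of GH3.TRE-Luc cells with test compound and 1 nM T3 (final).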

[2] = qHTS assay to identify small molecule antagonists of the thyroid receptor (TR) signaling pathway (AID 743065); note: nearly all actives have a fitted effect of over 55% in size
Method in brief: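 Antagonism measured as loss of luciferase signal in GH3 cells stably carrying a TRE-luciferase reporter, co-treated with compound and T3 (1 nM final) for 23.5 h at 37 C. Viability was read in the same well by CellTiter-Fluor.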

[3] = tested on: thyroid hormone receptor (rat, GH3 cells); assay: qHTS assay to identify small molecule agonists of the thyroid receptor (TR) signaling pathway (AID 743066; calls by dose curve)
[4] = molecular target: Estrogen receptor (Homo sapiens) (UniProt P03372); assay: qHTS assay to identify small molecule antagonists of the estrogen receptor alpha (ER-alpha) signaling pathway (AID 743069; active = well fitted curve in the direction sought with a large enough effect in the signal ratio in the repeat runs, not every such curve was filed as active; the % refers to the signal ratio)
Method in brief: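 Fluorescence intensity from a beta-lactamase FRET substrate served as the read-out. Cells: HEK293 with stably integrated ER-alpha-UAS-bla reporter. Agonist 17beta-estradiol was co-added with compounds; incubation 18 hr at 37C, substrate 2 hr at room temperature.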

[5] = qHTS assay to identify small molecule antagonists of the estrogen receptor alpha (ER-alpha) signaling pathway - cell viability counter screen (AID 743074; calls by dose curve; note: nearly all actives have a fitted effect of over 45% in size)
[6] = molecular target: Estrogen receptor (Homo sapiens) (UniProt P03372); assay: qHTS assay to identify small molecule agonists of the estrogen receptor alpha (ER-alpha) signaling pathway (AID 743075; calls by dose curve)
[7] = molecular target: Estrogen receptor (Homo sapiens) (UniProt P03372); assay: qHTS assay to identify small molecule agonists of the estrogen receptor alpha (ER-alpha) signaling pathway using the BG1 cell line (AID 743079); details: BG1Luc4E2 cells, ERE-luciferase agonist, 22 h; activation: at 70.3 µM (top of the series); note: nearly all actives have a fitted effect of over 20% in size; note: potency is the fitted concentration of half-maximal effect
[8] = qHTS assay to identify small molecule antagonists of the estrogen receptor alpha (ER-alpha) signaling pathway using the BG1 cell line (AID 743080; calls by dose curve;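 note: BG1 cells stimulated with 17beta-estradiol alongside compound; nearly all actives have a fitted effect of over 25% in size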)
Method in brief: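 Luciferase inhibition measured with ONE-Glo after 30 min at RT in BG1Luc4E2 cells given test compounds and 17beta-estradiol for 21.5 h at 37 C; CellTiter-Fluor viability read in the same wells beforehand.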

[9] = qHTS assay to identify small molecule antagonists of the estrogen receptor alpha (ER-alpha) signaling pathway using the BG1 cell line - cell viability counter screen (AID 743081);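 note: compound given together with 17beta-estradiol as the ER stimulus; nearly all actives have a fitted effect of over 45% in size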
Aromatase (Homo sapiens) = Aromatase (Homo sapiens) (UniProt P11511); assay: qHTS assay to identify aromatase inhibitors (AID 743083); note: nearly all actives have a fitted effect of over 55% in size
[10] = qHTS assay to identify aromatase inhibitors - cell viability counter screen (AID 743084);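 note: cells stimulated with testosterone during compound exposure; nearly all actives have a fitted effect of over 55% in size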
[11] = molecular target: Aryl hydrocarbon receptor (Homo sapiens) (UniProt P35869); assay: qHTS assay to identify small molecule that activate the aryl hydrocarbon receptor (AhR) signaling pathway (AID 743085);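 note: HG2L7.5c1 human HepG2 liver cells with stably integrated DRE-driven firefly reporter; nearly all actives have a fitted effect of over 15% in size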
Method in brief: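 Stably transfected human liver carcinoma cells (HG2L7.5c1; 20 DRE-firefly luciferase) were incubated 5 h, dosed, and kept 24 h at 37C. Agonism was scored from increased luciferase luminescence.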

[12] = qHTS assay to identify small molecule that activate the aryl hydrocarbon receptor (AhR) signaling pathway - cell viability counter screen (AID 743086);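 note: HepG2 liver cells carrying the AhR DRE luciferase reporter; nearly all actives have a fitted effect of over 45% in size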
Method in brief: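 Cytotoxicity counter screen: CellTiter-Fluor signal (30 min, 37 C) in 4000 HepG2 cells/well carrying the DRE-luciferase reporter, following 24 h compound exposure at 37 C.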

[13] = molecular target: Peroxisome proliferator-activated receptor gamma (Homo sapiens) (UniProt P37231); assay: qHTS assay to identify small molecule agonists of the peroxisome proliferator-activated receptor gamma (PPARg) signaling pathway (AID 743094; active = well fitted activation curve with a large enough effect in the signal ratio in the repeat runs, not every such curve was filed as active; the % refers to the signal ratio)
Method in brief: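 Cell-based bla reporter, HEK293H background, PPARg-driven UAS. Pre-incubation 5 h, 37C, 5% CO2. Compound 17 h, 37C. Substrate 1 h RT; fluorescence.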

[14] = qHTS assay to identify small molecule phospholipidosis (PLD) inducers (AID 1259344; active = well fitted curve in the direction sought with a large enough effect; an effect the other way counts as inactive or inconclusive)
Method in brief: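 Accumulated phospholipid, stained red by LipidTOX during 24 h compound treatment of HepG2 cells at 37 C, is quantified from images as pit number and intensity, normalised per cell using Hoechst-stained nuclei.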

[15] = molecular target: Nuclear receptor subfamily 1 group I member 2 (Rattus norvegicus) (UniProt Q9R1A7); assay: Rat pregnane X receptor (rPXR) activation by small molecules, qHTS assay (AID 1346983); details: rPXR luciferase reporter cells, One-Glo luminescence, 24 h; max activation: hits give high values; note: nearly all actives have a fitted effect of over 20% in size
Method in brief: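 Luminescent readout (One-Glo luciferase, 30 min room temperature) followed 24 hr compound treatment at 37 C of rPXR cells plated 2,000 per well and preincubated 5hr; qHTS format with compounds delivered in DMSO.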

[16] = molecular target: Nuclear receptor subfamily 1 group I member 2 (Homo sapiens) (UniProt O75469); assay: CYP3A4 induction through human pregnane X receptor (PXR) by small molecules, qHTS assay (AID 1346984); note: nearly all actives have a fitted effect of over 40% in size
Method in brief: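 Human PXR activation is tracked via CYP3A4 promoter-luciferase in DPX-2 (HepG2) cells. Compounds treat cells for 24hr at 37C, and luminescence is read after One-Glo.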

[17] = molecular target: Nuclear receptor subfamily 1 group I member 2 (Homo sapiens) (UniProt O75469); assay: Human pregnane X receptor (PXR) activation by small molecules, qHTS assay (AID 1346985); note: nearly all actives have a fitted effect of over 40% in size
Method in brief: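 DPX-2 cells (HepG2 co-transfected with a PXR response element and a CYP3A4-promoter luciferase construct) were seeded at 2,000 per well, rested 5 hr at 37C, then exposed to DMSO-dissolved compounds for 24 hr. Activation was read as luciferase luminescence.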

Sequence of Nuclear receptor subfamily 1 group I member 2 (Rattus norvegicus) (Q9R1A7 whole entry, looked up): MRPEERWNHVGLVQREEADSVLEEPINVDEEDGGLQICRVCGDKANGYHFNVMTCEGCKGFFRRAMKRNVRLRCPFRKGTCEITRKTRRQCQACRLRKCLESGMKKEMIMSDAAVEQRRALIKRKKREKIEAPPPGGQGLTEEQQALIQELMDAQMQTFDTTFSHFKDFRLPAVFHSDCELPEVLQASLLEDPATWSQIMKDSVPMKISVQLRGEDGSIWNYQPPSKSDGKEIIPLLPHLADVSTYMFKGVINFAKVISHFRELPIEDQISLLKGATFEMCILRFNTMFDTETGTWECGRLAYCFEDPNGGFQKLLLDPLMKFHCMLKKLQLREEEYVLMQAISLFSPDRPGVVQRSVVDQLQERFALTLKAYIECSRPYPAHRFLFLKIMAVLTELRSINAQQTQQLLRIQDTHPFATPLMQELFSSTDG
Sequence of Aryl hydrocarbon receptor (Homo sapiens) (P35869 whole entry, looked up): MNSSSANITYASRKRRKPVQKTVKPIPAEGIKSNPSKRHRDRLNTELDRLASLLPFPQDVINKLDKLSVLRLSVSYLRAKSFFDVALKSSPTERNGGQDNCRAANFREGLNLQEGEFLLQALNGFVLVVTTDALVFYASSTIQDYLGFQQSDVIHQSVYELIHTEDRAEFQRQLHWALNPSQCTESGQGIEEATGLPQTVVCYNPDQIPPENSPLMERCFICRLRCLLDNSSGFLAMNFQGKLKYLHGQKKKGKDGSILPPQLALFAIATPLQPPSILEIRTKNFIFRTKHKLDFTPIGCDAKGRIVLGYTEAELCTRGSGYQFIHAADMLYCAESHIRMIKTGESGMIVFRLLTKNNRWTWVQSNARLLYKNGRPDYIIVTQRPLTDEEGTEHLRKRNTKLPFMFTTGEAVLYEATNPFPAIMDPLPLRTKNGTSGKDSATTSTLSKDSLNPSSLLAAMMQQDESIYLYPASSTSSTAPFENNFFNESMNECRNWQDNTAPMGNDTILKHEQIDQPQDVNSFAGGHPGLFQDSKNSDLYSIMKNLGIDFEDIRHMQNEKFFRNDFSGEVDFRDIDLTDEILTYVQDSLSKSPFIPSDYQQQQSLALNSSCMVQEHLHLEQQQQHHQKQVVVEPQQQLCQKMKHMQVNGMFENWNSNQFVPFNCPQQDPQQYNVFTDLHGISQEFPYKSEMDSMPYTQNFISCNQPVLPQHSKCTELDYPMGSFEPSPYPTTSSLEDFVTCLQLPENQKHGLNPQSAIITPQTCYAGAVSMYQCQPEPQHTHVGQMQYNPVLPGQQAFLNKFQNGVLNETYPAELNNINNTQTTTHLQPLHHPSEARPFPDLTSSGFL
Sequence of Aromatase (Homo sapiens) (P11511 whole entry, looked up): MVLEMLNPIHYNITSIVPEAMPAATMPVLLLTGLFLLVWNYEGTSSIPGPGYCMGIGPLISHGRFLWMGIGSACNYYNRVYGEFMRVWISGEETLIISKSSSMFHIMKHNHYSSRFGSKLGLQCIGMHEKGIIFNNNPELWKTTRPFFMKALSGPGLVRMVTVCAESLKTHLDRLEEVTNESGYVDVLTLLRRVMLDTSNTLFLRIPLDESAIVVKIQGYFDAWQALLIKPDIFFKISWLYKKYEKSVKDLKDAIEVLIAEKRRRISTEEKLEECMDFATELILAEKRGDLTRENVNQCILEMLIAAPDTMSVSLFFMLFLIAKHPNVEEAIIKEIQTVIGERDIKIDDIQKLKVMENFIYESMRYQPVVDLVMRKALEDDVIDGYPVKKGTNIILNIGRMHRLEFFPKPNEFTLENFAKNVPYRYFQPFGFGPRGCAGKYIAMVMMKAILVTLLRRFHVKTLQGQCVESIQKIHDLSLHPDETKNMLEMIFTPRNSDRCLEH
Sequence of Peroxisome proliferator-activated receptor gamma (Homo sapiens) (P37231 whole entry, looked up): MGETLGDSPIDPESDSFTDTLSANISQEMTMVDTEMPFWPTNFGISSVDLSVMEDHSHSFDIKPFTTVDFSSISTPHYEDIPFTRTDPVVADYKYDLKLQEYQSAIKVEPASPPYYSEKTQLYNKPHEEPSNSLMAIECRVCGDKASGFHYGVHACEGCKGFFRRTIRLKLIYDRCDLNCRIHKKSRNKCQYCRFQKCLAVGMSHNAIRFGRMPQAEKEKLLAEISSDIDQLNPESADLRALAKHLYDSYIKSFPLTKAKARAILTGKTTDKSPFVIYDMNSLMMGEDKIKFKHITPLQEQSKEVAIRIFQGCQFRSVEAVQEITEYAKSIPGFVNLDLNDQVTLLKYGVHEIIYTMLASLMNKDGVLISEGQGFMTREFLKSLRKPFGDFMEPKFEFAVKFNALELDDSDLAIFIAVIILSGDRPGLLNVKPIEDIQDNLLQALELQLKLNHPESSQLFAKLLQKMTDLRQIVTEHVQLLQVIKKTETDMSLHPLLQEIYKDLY
Sequence of Estrogen receptor (Homo sapiens) (P03372 whole entry, looked up): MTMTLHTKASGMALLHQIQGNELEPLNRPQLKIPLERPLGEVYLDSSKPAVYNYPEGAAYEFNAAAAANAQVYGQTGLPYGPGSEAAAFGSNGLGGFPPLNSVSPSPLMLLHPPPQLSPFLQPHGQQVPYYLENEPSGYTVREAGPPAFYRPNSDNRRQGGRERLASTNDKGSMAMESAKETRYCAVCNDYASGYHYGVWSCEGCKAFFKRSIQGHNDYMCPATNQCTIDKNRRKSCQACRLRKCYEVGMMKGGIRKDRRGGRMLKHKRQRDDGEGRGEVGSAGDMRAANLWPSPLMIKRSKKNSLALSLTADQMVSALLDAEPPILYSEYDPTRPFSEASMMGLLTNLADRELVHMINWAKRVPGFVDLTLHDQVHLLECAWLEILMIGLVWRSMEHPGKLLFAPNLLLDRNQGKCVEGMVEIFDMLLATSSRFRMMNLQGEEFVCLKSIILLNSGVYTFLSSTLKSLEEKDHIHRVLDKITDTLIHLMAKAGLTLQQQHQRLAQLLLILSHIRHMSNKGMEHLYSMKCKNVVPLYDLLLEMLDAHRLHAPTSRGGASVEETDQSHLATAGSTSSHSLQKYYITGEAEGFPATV

Structure (SMILES)	Potency [1]	Potency [2]	Potency [3]	Potency [4]	Potency [5]	Potency [6]	Potency [7]	Potency [8]	Potency [9]	Potency (Aromatase (Homo sapiens))	Potency [10]	Potency [11]	Potency [12]	Potency [13]	Potency [14]	max activation [15]	Potency [16]	Potency [17]
CCCCC(O)c1ccccc1 (configuration not stated)	inactive	inactive	inactive	inactive	inactive	inactive	21.1 µM (active)	inactive	inactive	inactive	inactive	inactive	inactive	inactive	inactive	-0.82%	inactive	inactive
C[Se]CCC(N)C(=O)O (configuration not stated)	inactive	inactive	inactive	inactive	inactive	inactive	inactive	inactive	inactive	inactive	inactive		inactive	inactive	inactive	-0.898%	inactive	inactive
CCC(Oc1ccccc1)C(=O)N[C@@H]1C(=O)N2[C@@H]1SC(C)(C)[C@@H]2C(=O)O (some centres not stated)	inactive	inactive	inactive	inactive	inactive	inactive	inactive	inactive	inactive	inactive	inactive	inactive	inactive	inactive	inactive	-1.86%	inactive	inactive
CC(C)[C@H](N)C(=O)OCC(CO)OCn1cnc2c(=O)[nH]c(N)nc21 (some centres not stated)	inactive	inactive	inactive	inactive	inactive	inactive	inactive		inactive	inactive	inactive	inactive	inactive	inactive	inactive	-3.1%	inactive	inactive
C[C@H](O)[C@H](O)[C@H]1CNc2nc(N)[nH]c(=O)c2N1	inactive	inactive	inactive	inactive	inactive	inactive	inactive	inactive		inactive	inactive	inactive	inactive	inactive	inactive	-2.27%	inactive	inactive
CCN(CC)CCOC(=O)c1cccnc1	inactive	inactive	inactive	inactive	inactive	inactive	inactive	inactive	inactive	inactive	inactive	inactive	inactive	inactive	inactive	-7.53%	inactive	inactive
O=S(=O)(O)CCCS(=O)(=O)O	inactive	inactive	inactive	inactive	inactive	inactive	inactive		inactive	inactive	inactive	inactive	inactive	inactive	inactive	-2.5%	inactive	inactive
CCOC(=O)[C@H](CS)NCCN[C@@H](CS)C(=O)OCC	inactive	inactive	inactive	inactive	inactive	inactive	inactive		inactive	inactive	inactive	inactive	inactive	inactive	inactive	-0.64%	inactive	inactive
CCOC(=O)c1c[nH]c2cc(OCC(C)C)c(OCC(C)C)cc2c1=O	inactive	inactive	inactive	inactive	inactive	inactive	inactive	inactive	inactive	inactive	inactive		inactive	inactive	inactive	-0.745%	inactive	inactive
CCN1C(=O)NC(c2ccccc2)C1=O (configuration not stated)	inactive	inactive	inactive	inactive	inactive	inactive	inactive	inactive	inactive	inactive	inactive	inactive	inactive		inactive	7.71%	inactive	inactive
C=CCCCCCCCCC(=O)OC	inactive	inactive	inactive	inactive	inactive	inactive	inactive		inactive	inactive	inactive	inactive	inactive	inactive	inactive	-1.33%	inactive	inactive
CC(=O)Nc1ccc(OC(=O)c2ccccc2O)cc1	inactive	inactive	inactive		inactive				inactive	inactive	inactive	inactive	inactive	inactive	inactive	-2.95%	inactive	inactive
CC(=O)N[C@@H]([C@@H](O)[C@H](O)[C@H](O)CO)[C@@H](O)CC(=O)C(=O)O	inactive	inactive	inactive		inactive				inactive	inactive	inactive	inactive	inactive	inactive	inactive	-0.275%	inactive	inactive
CCCCCCCCCCCCCCCCCC(=O)OC[C@@H](O)[C@H]1OC[C@H](O)[C@H]1O	inactive	inactive	inactive		inactive				inactive	inactive	inactive	inactive	inactive	inactive	inactive	-0.713%	inactive	inactive
